Laboratory results reported in the supplement of paper PMC11732987, “Enantioselective OTUD7B fragment discovery through chemoproteomics screening and high-throughput optimisation” (Communications Chemistry, 2025).

What was measured:
Experiment in all cases: log2 ratio of Biotin-Ahx-Ub-VS probe labelling (fragment/DMSO); higher = less target engagement (more negative = stronger competition), active = hit call of the paper (q ≤ 0.05, log2 ratio ≤ -1)
Settings in all cases: compound concentration: 200 uM; treatment time: 3 h
USP9X = USP9X (UniProt Q93008)
Method in brief: (§1)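 Labelled DUBs from HEK293T lysate were NeutrAvidin-enriched, digested with LysC and trypsin, and run by diaPASEF LC-MS/MS. Before that, each 495 µg sample in Tris/CHAPS/IGEPAL buffer with protease inhibitors was treated in triplicate with fragment at 200 µM or vehicle for 3 h, then with Biotin-Ahx-Ub-VS at 0.5 µM final for 1 h. Values are average log2 ratios of fragment over vehicle by unpaired t-test, based on global-median-normalised Spectronaut label-free quantities from proteins with ≥2 unique peptides.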

UniProt O00487 = target: UniProt O00487
Sequence of UniProt O00487 (O00487 whole entry): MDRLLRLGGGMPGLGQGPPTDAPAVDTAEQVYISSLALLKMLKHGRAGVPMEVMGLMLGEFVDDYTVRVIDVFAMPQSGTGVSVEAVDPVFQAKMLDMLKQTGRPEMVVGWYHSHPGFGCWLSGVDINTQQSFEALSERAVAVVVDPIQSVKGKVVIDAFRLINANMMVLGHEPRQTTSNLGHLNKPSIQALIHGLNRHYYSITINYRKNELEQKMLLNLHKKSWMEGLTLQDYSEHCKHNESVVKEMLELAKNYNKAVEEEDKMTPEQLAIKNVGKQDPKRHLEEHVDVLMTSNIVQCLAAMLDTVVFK
Method in brief: as §1

UniProt O00507 = target: UniProt O00507
Sequence of UniProt O00507 (O00507 whole entry): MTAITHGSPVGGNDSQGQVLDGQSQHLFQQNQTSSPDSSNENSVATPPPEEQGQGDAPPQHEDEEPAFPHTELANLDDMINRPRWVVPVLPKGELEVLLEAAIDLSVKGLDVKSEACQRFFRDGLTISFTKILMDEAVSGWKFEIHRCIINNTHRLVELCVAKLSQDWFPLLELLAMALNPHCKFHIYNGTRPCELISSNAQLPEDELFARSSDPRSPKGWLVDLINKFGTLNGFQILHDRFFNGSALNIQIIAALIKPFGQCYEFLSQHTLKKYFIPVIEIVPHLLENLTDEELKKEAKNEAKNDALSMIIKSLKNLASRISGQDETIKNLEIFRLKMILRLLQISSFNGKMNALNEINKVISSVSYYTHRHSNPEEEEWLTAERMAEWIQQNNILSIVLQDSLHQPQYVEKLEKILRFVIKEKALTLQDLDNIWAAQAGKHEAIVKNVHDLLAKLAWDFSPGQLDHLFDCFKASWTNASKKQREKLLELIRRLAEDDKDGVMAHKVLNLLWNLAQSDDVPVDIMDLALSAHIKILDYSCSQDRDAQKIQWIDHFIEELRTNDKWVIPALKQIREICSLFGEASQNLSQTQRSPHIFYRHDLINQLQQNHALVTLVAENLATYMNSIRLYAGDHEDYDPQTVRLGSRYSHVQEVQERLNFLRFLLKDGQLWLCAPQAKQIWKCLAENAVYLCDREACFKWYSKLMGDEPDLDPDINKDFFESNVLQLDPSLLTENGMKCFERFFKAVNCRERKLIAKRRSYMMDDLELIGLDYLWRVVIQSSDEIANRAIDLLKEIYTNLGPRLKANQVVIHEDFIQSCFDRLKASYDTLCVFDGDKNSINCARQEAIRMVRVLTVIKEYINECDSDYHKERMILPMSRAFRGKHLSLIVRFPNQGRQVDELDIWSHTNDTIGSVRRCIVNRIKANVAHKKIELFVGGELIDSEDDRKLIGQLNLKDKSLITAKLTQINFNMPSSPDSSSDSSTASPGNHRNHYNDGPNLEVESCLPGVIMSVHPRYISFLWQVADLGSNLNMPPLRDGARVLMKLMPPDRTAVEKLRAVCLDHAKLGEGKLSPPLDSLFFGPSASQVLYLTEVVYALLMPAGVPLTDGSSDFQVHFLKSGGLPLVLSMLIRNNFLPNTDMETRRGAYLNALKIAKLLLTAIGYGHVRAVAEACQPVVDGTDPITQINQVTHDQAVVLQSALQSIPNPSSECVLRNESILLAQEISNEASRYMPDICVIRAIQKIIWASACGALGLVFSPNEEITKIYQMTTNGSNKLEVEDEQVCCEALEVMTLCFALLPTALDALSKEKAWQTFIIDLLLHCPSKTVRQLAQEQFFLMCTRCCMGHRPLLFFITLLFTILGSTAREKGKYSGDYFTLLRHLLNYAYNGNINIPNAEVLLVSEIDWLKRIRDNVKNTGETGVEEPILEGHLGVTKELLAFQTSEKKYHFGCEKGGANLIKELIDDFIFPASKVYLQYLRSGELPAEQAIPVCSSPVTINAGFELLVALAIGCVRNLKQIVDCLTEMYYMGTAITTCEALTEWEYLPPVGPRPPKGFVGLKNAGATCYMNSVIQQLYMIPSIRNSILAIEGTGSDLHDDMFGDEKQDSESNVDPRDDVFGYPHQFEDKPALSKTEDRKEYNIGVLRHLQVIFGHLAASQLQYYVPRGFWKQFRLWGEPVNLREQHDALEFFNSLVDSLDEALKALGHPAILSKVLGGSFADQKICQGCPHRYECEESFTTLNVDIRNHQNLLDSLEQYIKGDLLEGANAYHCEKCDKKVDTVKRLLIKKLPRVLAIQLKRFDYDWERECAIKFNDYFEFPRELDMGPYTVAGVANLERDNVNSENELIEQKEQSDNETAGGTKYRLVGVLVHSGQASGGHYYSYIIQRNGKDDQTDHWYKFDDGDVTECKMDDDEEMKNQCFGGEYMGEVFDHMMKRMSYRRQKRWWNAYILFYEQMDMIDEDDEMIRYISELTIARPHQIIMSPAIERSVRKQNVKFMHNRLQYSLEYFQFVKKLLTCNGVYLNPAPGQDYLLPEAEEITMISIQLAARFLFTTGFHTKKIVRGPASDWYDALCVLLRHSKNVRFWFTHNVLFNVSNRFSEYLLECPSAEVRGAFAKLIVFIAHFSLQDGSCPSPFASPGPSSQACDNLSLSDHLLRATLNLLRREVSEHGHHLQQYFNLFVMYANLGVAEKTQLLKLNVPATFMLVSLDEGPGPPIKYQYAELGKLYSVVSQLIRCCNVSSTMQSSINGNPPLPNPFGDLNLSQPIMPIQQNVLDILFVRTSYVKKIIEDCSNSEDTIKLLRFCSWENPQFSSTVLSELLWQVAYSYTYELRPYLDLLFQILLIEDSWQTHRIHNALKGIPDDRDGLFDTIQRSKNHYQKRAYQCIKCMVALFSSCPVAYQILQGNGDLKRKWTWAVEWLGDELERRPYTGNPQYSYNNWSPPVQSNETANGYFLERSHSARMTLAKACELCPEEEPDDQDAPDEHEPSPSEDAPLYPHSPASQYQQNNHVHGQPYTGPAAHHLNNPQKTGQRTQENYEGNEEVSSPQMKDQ
Method in brief: as §1

UniProt P51784 = target: UniProt P51784
Sequence of UniProt P51784 (P51784 whole entry): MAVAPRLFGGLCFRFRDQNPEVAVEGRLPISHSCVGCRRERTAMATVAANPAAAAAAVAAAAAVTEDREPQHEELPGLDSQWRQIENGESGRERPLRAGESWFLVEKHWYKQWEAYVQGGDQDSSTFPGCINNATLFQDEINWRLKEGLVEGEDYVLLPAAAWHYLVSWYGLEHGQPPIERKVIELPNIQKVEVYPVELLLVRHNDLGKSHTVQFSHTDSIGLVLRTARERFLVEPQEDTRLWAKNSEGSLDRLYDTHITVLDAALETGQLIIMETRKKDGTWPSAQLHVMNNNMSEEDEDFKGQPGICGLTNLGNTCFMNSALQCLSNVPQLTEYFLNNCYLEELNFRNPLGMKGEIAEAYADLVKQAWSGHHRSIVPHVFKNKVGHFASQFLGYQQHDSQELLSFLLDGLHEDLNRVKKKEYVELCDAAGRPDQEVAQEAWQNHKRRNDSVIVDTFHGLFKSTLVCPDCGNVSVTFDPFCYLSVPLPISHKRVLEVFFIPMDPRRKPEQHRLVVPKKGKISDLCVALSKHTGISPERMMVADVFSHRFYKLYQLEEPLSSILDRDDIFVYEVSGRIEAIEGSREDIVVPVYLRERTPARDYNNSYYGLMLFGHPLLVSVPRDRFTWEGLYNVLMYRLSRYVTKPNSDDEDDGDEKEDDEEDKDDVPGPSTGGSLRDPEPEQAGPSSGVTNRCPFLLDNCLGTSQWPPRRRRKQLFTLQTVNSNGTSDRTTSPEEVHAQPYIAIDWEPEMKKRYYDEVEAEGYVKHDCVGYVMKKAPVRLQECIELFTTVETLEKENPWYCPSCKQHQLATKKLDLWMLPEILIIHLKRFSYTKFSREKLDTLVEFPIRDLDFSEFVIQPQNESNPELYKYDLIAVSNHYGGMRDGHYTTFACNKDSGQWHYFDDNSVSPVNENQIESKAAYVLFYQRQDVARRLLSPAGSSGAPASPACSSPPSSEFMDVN
Method in brief: as §1

UniProt Q5T2D3 = target: T1, UniProt Q5T2D3
T1 sequence (whole entry): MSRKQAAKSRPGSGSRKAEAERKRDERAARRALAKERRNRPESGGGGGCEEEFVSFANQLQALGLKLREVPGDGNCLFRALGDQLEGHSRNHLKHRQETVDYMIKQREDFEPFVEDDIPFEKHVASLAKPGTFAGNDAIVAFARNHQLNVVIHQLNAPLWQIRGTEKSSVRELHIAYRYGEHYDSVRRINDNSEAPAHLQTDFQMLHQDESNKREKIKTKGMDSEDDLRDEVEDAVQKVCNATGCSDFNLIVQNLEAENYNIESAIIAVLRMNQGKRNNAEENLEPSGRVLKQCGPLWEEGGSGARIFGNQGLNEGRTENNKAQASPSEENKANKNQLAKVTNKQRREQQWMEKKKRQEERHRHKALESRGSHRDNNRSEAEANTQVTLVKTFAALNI
Method in brief: as §1

UniProt Q8TE49 = target: T2, UniProt Q8TE49
T2 sequence (whole entry): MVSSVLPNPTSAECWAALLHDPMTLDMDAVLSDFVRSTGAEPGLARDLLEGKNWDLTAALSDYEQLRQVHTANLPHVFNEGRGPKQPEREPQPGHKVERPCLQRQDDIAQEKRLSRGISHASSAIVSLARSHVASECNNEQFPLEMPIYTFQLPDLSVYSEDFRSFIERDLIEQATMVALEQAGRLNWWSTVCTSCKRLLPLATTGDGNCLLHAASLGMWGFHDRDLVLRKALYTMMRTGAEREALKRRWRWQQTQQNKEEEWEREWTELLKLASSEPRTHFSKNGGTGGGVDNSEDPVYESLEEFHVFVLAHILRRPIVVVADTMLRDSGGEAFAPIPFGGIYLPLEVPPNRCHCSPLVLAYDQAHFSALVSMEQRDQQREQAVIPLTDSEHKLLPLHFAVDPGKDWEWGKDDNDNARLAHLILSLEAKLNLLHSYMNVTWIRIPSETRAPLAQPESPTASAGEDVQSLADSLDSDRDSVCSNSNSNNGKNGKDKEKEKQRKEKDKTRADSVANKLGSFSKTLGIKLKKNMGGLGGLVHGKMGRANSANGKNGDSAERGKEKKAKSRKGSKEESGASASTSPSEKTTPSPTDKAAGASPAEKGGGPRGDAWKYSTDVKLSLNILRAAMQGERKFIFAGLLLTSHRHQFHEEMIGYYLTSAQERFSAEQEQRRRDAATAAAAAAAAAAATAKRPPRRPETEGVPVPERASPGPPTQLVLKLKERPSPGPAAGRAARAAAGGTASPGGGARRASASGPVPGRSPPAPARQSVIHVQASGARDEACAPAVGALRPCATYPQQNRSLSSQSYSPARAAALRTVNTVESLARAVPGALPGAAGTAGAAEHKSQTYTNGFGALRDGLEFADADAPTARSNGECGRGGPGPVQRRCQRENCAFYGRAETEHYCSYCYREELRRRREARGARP
Method in brief: as §1

UniProt Q9P2H5 = target: T3, UniProt Q9P2H5
T3 sequence (whole entry): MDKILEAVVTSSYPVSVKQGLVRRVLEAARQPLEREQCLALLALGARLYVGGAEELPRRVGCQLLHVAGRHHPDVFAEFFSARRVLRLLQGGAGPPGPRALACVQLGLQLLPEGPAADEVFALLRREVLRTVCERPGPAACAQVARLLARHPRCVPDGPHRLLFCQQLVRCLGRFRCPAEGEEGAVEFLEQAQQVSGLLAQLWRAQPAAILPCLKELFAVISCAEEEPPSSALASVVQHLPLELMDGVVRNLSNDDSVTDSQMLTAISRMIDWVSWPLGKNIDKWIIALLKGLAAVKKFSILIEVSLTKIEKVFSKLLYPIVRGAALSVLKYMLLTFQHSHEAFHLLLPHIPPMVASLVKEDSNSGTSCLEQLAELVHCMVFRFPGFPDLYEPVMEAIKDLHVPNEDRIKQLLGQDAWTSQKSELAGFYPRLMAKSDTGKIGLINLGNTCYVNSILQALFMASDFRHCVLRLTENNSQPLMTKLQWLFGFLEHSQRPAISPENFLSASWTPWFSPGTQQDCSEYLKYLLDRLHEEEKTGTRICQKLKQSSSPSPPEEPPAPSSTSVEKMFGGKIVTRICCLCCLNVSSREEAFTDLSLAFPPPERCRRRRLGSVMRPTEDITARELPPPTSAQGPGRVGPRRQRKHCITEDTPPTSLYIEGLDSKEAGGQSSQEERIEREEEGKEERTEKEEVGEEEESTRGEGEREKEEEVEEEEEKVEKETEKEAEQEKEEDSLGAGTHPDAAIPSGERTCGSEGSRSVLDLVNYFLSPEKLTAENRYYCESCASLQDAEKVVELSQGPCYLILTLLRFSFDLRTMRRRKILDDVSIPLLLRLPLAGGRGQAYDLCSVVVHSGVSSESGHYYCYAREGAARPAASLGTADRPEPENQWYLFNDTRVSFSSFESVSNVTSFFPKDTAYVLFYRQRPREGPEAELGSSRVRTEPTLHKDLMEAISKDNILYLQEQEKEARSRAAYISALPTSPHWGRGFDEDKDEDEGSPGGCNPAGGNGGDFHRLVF
Method in brief: as §1

UniProt Q9UGI0 = target: T4, UniProt Q9UGI0
T4 sequence (whole entry): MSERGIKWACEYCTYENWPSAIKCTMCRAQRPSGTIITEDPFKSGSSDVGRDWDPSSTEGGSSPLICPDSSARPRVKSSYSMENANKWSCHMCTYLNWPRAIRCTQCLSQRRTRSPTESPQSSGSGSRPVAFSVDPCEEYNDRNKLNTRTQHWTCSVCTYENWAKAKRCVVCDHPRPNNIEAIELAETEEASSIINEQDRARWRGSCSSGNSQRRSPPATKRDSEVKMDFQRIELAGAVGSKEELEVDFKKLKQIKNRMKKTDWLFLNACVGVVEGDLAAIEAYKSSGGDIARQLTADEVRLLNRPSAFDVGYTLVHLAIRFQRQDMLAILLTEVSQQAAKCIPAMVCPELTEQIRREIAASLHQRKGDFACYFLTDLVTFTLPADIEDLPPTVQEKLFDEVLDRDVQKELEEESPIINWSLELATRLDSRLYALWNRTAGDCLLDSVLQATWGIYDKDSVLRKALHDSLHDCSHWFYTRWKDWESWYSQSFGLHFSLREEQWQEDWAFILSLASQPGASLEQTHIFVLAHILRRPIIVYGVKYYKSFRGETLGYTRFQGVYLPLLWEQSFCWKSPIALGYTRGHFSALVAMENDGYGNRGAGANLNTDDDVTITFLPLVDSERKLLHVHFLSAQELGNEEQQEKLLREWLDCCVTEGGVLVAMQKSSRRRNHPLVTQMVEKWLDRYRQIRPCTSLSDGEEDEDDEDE
Method in brief: as §1

YOD1 = target: T5, YOD1 (UniProt Q5VVQ6)
T5 sequence (whole entry): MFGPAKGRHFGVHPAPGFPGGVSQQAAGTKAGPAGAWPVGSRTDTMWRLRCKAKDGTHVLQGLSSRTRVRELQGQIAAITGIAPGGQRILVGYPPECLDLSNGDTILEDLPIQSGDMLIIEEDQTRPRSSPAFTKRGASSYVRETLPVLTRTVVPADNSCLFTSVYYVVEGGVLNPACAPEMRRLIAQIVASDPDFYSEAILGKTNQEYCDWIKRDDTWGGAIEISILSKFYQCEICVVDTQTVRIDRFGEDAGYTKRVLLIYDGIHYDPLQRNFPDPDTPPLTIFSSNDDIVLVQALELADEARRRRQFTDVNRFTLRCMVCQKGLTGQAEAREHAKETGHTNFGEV
Method in brief: as §1

Measured: log2 ratio of Biotin-Ahx-Ub-VS probe labelling

Cl.O=C(CCl)NC1(c2ncccn2)CCC1
inactive: USP9X 0.117 | UniProt O00487 0.0465 | UniProt O00507 -0.0196 | UniProt P51784 0.0134 | UniProt Q5T2D3 -0.0112 | UniProt Q8TE49 0.0256 | UniProt Q9P2H5 -0.0207 | UniProt Q9UGI0 -0.201 | YOD1 0.161
